Here are results for 5 compounds from PubChem BioAssay.

The source made the active and inactive calls. Unless noted, the rule behind the calls is not given here.

A short description of test [1]: compounds binding Alexa647 anti-His antibody – biochemical, small-molecule microarray, 635 nm fluorescence, artefact control for SMM control protein annotation, primary screen (AID 1128).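 Note: score merges feature fluorescence with signal-to-noise for each printed compound spot.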 The note with it: higher = more signal.
In test [2] the test system is Human papillomavirus type 1a E7 protein (residues 1-88). Nature of the test: HPV1a E7 small-molecule binders, primary screen, biochemical, small-molecule microarray, residues 1-88, 635 nm (AID 1129). The note with it: small-molecule microarray binding, fluorescence 635 nm; higher = more signal.
Test [3] deals with Focal adhesion kinase 1 (Homo sapiens) (UniProt Q05397). Nature of the test: PTK2 protein binding on printed compound slides – biochemical, small-molecule microarray, 635/667 nm fluorescence, BSA, DTT, primary screen (AID 1130).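 Note: composite of spot emission at 667 nm and signal to noise over triplicate slides.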 The note with it: 635 nm fluorescence, higher = more signal.
For test [4], the system named is Fibrinogen (Alexa647-labelled). Nature of the test: Alexa647-fibrinogen binding to printed small molecules – biochemical, small-molecule microarray, 635/667 nm fluorescence, artefact control for SMM control-protein annotation, profiling panel (AID 1131).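 Note: z-score merges 667 nm fluorescence with per-spot signal-to-noise over triplicate slides.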 The note with it: fibrinogen-A647 binding fluorescence, higher = more signal.
In test [5] the target is Follistatin (Homo sapiens) (UniProt P19883). As to the kind of experiment: FST protein binding to printed compounds – biochemical, small-molecule microarray, 635/667 nm fluorescence, primary screen (AID 1132). The note with it: 635 nm fluorescence, higher = more signal.
Test [6] concerns the target Fibroblast growth factor 2 (Homo sapiens) (UniProt P09038). As to the kind of experiment: basic fibroblast growth factor binding to printed compounds – biochemical, small-molecule microarray, 635/667 nm fluorescence, primary screen (AID 1133). The note with it: FGF2, fluorescence 635/667, higher = more signal.
The nature of test [7]: JC-1 mitochondrial potential readout, lung cancer cells – cell-based, A549, JC-1 fluorescence, basal, 24 h, 100 nL, profiling panel (AID 1138).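 Note: A549 lung adenocarcinoma cells under basal conditions with no added stimulus; test concentration not given here.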 The note with it: higher = more signal.
Another test relates to Lefty1. Nature of the test: Lefty1 protein binding to printed compounds – biochemical, small-molecule microarray, 635/667 nm fluorescence, primary screen (AID 1139). The note with it: fluorescence 635/667, higher = more signal.
Test [8] deals with wheat germ agglutinin (Triticum aestivum), Alexa647-labelled. Nature of the test: Alexa647-WGA lectin binding to printed small molecules – biochemical, small-molecule microarray, 635/667 nm fluorescence, artefact control for SMM control-protein annotation, profiling panel (AID 1140).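 Note: score merges 667 nm feature emission with signal to noise over triplicate slides.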 The note with it: WGA-A647 binding, 635 nm fluorescence, higher = more signal.
Test [9] addresses Luciferin 4-monooxygenase (Photinus pyralis) (UniProt P08659). Nature of the test: inhibition of purified Photinus pyralis luciferase – biochemical, luminescence, purified enzyme, 2006 set, primary screen (AID 1141).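 Note: cell-free assay with purified firefly luciferase at 100 ng per well in PBS; test concentration not given here.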 The note with it: purified firefly luciferase, SteadyGlo luminescence, 30 min; higher = more signal, called active from +8 up or from −8 down.
In test [10] the test system is Wnt5a (protein binding on small-molecule microarray). Nature of the test: small molecules binding Wnt5a protein – biophysical, small-molecule microarray, 635/667 nm fluorescence, primary screen (AID 1142).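 Note: fluorescence read at 667 nm with signal to noise per printed feature.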 The note with it: 635 nm fluorescence, higher = more signal.
Test [11] can be described thus: ATP-based viability of Huh7 replicon cells – cell-based, CellTiter-Glo luminescence, basal, 48 h, cytotoxicity control for HCV replication inhibitor project, primary screen (AID 1143).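 Note: Huh7 hepatoma cells carrying a hepatitis C replication reporter with no stimulus; test concentration not given here.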 The note with it: higher = more signal, called active from +8 up or from −8 down. (Replicon systems follow genome replication, usually without infectious particles.)
Test [12] can be described thus: Pseudomonas biofilm growth suppression – PAO1 strain, BacTiter-Glo luminescence, LB-PBS, primary screen (AID 1144). The note with it: P. aeruginosa PAO1 biofilm, 12 h, higher = more signal.
Test [13] in a line: basal CRE-LacZ reporter activity in PC12 – cell-based, unstimulated, primary screen (AID 1145). The note with it: no forskolin, luminescence, 4.5 h, higher = more signal, called active from +8 up or from −8 down.
Test [14] is described as follows: forskolin-driven CRE-LacZ activity in PC12 – cell-based, CRE-LacZ reporter, forskolin-stimulated, primary screen (AID 1146).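 Note: PC12 cells with 6xCRE LacZ reporter stimulated by forskolin 10 µM; beta-galactosidase reporter signal reflecting CREB driven transcription.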 The note with it: luminescence, 4.5 h, higher = more signal, called active from +8 up or from −8 down.
For test [15], the target named is Streptavidin (Streptomyces avidinii) (UniProt P22629). As to the kind of experiment: compounds binding control protein streptavidin – biophysical, small-molecule microarray, 635/667 nm fluorescence, artefact control for SMM compound annotation, primary screen (AID 1147).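 Note: signal reflects streptavidin binding to arrayed compounds as a control protein.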 The note with it: higher = more signal.
Test [16] is described as follows: probe aInhba binding on compound microarray – biochemical, small-molecule microarray, 635/667 nm fluorescence, primary screen (AID 1148).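 Note: score merges 667nm spot fluorescence with signal-to-noise for antibody binding to printed compounds.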 The note with it: higher = more signal.
In test [17] the target is Torsin-1A (Homo sapiens) (UniProt O14656). As to the kind of experiment: TOR1A wild-type binding on microarray – cell lysate, small-molecule microarray, lysate, 635/667 nm, primary screen (AID 1149). The note with it: COS7 hTOR1A-WT lysate, 635 nm fluorescence, higher = more signal.
The target is the same in test [18]. Nature of the test: torsin A mutant lysate binding on microarrays – cell lysate, small-molecule microarray, COS7 lysate, 635/667 nm fluorescence, primary screen (AID 1150).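 Note: score pools 667 nm emission and signal to noise measuring lysate protein binding.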 The note with it: COS7 hTOR1A mutant lysate, 635 nm fluorescence, higher = more signal.
In test [19] the test system is Sonic hedgehog protein (Shh). As to the kind of experiment: Sonic hedgehog microarray binding compounds – biochemical, small-molecule microarray, 635/667 nm fluorescence, primary screen (AID 1151).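 Note: Shh protein binding to compounds spotted on small-molecule microarray slides; score combines spot fluorescence intensity with signal-to-noise across triplicate slides.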 The note with it: 635 nm fluorescence, higher = more signal.

Chain of Follistatin (Homo sapiens) (P19883 whole entry, looked up): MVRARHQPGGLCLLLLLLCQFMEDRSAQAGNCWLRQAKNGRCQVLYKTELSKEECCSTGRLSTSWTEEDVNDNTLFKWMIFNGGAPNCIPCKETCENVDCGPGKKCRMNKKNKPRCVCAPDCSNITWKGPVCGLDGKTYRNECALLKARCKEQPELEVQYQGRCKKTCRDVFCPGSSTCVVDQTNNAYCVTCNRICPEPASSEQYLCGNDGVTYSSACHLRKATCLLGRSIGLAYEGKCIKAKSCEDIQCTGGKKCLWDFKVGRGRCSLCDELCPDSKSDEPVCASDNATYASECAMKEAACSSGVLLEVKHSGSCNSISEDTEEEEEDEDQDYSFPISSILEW
Chain of Streptavidin (Streptomyces avidinii) (P22629 whole entry, looked up): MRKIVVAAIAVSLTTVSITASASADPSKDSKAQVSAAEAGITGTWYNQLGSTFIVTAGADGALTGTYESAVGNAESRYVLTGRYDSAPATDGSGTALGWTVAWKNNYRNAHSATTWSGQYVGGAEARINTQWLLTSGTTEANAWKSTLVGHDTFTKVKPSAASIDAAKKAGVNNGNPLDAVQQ
Chain of Focal adhesion kinase 1 (Homo sapiens) (Q05397 whole entry, looked up): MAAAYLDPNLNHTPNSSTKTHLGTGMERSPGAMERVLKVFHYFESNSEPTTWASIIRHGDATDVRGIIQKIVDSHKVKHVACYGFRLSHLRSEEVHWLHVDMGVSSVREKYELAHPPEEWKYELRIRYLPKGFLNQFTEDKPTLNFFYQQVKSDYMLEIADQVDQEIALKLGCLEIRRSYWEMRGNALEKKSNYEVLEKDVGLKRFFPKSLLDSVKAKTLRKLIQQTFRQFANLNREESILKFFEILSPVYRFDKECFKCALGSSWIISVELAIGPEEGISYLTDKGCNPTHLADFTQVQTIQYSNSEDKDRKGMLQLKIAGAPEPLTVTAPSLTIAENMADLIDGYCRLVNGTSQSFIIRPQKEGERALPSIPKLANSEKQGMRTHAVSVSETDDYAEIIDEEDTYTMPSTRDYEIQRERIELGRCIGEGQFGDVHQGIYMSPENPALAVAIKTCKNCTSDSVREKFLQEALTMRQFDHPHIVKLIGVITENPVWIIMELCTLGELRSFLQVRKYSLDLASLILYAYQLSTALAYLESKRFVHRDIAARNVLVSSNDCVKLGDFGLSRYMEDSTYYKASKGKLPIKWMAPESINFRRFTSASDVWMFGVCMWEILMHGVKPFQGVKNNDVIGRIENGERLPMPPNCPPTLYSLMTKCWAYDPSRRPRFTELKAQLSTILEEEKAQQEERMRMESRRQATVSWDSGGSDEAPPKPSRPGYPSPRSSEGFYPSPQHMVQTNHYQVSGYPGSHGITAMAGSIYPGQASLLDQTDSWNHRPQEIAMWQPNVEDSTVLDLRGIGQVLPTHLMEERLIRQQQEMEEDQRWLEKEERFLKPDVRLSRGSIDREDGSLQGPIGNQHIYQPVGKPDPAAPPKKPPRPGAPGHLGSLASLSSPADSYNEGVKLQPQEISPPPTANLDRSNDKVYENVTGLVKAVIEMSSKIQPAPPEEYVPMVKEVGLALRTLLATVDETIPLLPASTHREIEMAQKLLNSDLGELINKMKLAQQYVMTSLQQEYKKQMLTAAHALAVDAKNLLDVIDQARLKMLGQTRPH
Chain of Torsin-1A (Homo sapiens) (O14656 whole entry, looked up): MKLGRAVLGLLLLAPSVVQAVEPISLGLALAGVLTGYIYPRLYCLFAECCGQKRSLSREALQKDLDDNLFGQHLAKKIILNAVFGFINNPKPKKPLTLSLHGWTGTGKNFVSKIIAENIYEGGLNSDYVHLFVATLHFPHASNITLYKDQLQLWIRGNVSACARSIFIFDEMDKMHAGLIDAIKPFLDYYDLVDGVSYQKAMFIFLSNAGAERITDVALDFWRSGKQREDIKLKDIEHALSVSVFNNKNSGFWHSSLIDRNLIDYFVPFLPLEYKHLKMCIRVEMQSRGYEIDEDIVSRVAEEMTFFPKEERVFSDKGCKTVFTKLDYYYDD
Chain of Luciferin 4-monooxygenase (Photinus pyralis) (P08659 whole entry, looked up): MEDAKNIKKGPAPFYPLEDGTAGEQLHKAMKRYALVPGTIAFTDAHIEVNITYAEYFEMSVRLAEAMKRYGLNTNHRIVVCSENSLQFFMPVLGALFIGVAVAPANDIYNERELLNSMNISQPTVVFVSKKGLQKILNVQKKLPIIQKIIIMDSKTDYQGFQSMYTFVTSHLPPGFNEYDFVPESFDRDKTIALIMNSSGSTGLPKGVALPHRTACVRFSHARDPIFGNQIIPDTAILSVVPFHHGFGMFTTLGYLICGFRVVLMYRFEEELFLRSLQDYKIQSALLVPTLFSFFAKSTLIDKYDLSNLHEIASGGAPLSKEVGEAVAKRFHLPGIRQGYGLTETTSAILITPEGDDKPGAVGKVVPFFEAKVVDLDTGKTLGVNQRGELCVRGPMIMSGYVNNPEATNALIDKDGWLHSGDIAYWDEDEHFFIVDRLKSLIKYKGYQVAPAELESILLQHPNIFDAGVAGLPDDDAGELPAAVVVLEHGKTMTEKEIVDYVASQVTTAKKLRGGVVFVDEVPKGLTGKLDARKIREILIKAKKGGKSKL
Chain of Fibroblast growth factor 2 (Homo sapiens) (P09038 whole entry, looked up): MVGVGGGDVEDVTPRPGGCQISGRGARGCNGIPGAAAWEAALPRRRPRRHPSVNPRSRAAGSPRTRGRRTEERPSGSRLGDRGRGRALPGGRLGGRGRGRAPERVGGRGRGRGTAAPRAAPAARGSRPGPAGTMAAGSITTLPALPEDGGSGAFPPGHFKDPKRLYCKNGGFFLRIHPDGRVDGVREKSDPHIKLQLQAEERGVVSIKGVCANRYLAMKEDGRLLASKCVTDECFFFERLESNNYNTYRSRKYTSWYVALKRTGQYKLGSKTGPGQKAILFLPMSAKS

On to `CC(=O)NCCCC[C@@H]1NC(=O)[C@@H]2C[C@H](C(=O)O)[C@H](c3ccc(O)cc3)N2C1=O`, for which the composite z-score is 2.07 in test [1]; -1.12 in test [2]; -0.58 in [3]; -0.408 in [4]; -0.893 in test [5]; -1.15 in [6]. The composite z-score was -1.71 in the test on Lefty1; -0.885 in test [8]; -0.734 in [10]; -1.04 in test [15]; -0.335 in test [16]; -2.46 with Torsin-1A (Homo sapiens) [17]. Also, the composite z-score was -2.19 with Torsin-1A (Homo sapiens) [18] and -0.96 in test [19]. Moreover, the z-score is -0.61 in [7]; 0.75 (inactive) in [9]; 0.454 (inactive) in test [11]; -0.646 (inactive) in [12]; -0.679 (inactive) in [13]; 0.407 (inactive) in test [14].
`CC(C)(C)OC(=O)CC[C@@]1(C(=O)O)N=C(c2ccc(OCCCO)cc2)O[C@@H]1c1ccccc1`: the composite z-score in test [1] was 1.52; in test [2] it was 0.716; in test [3], -0.219; in test [4], 0.506; in test [5], 0.0761; in test [6], -0.228. The composite z-score is -0.643 in the test on Lefty1; -0.0131 in test [8]; -0.181 in [10]; 0.0425 in test [15]; 0.0154 in [16]; 0.961 in the test with Torsin-1A (Homo sapiens) [17]. The composite z-score in the test with Torsin-1A (Homo sapiens) [18] is 0.694; in test [19], -0.736. The z-score was -0.161 in [7]; 0.383 (inactive) in test [9]; -0.97 (inactive) in test [11]; -0.335 (inactive) in [12]; -0.94 (inactive) in [13]; -0.374 (inactive) in test [14].
`C=CC1c2cc(O)c(OC)cc2CCN1Cc1sc2ccccc2c1Cl` (stereo not given): the composite z-score is 0.13 in [1]; 0.696 in [2]; -0.025 in [3]; 0.863 in test [4]; 1.28 in test [5]; -0.416 in [6]. Also, the composite z-score in the test with Lefty1 is 0.188; in [8], 0.983; in [10], 0.252; in test [15], 1.57; in test [16], -0.295; with Torsin-1A (Homo sapiens) [17], -0.425. Besides, the composite z-score is 0.257 with Torsin-1A (Homo sapiens) [18] and -0.0808 in [19]. Also, the z-score in [7] is -0.68; in test [9], -0.707 (inactive); in test [11] it was -3.81 (inactive); in test [12], 1.39 (inactive); in test [13], -0.114 (inactive); in test [14], 1.7 (inactive).
Take `O=C(O)[C@H](Cc1ccccc1)n1cc(-c2ccccn2)nn1`: the composite z-score in [1] worked out at 0.908; in test [2] it was 0.585; in test [3], 0.19; in test [4], 0.919; in [5], 0.676; in test [6], 0.0069. The composite z-score with Lefty1 is 0.5; in test [8] it was 0.425; in [10] it was 0.0676; in test [15], 0.303; in test [16] it was -0.0645; with Torsin-1A (Homo sapiens) [17] it was 0.307. The composite z-score with Torsin-1A (Homo sapiens) [18] was found to be 0.407; in [19], 0.506. Besides, the z-score in test [7] is -0.47; in [9], 1.01 (inactive); in test [11], -0.437 (inactive); in test [12], -0.0406 (inactive); in test [13], 0.688 (inactive); in test [14], -0.377 (inactive).
For the compound `COc1ccc(NN2C(C(O)c3ccccn3)C=CC3C(=O)N(C4CCCCC4)C(=O)C32)cc1` (stereo not given), the composite z-score in test [1] came out at 0.914; in [2], 1.22; in [3] it was 0.342; in test [4] it was 0.955; in test [5], 0.888; in test [6], 0.421. The composite z-score in the test on Lefty1 is -0.223; in test [8], 0.836; in [10], 0.483; in test [15], 1.37; in test [16] it was 0.0183; with Torsin-1A (Homo sapiens) [17], 0.0607. Besides, the composite z-score in the test with Torsin-1A (Homo sapiens) [18] is 0.542; in [19], -0.0244. In addition, the z-score in test [7] was 0.717; in test [9] it was -2.74 (inactive); in test [11], -0.924 (inactive); in test [12] it was -1.43 (inactive); in test [13], -0.471 (inactive); in test [14], -0.119 (inactive).
